Experimental findings from PubChem BioAssay (Tox21) are described below.

Values without a mark were called inactive. Activity calls are given as the source filed them. Calls follow the shape of the dose curve; as a rule, active = well fitted curve in the direction sought with a large enough effect in the repeat runs; inconclusive = weak or mixed curves; inactive = flat fitted curve, though single readings scatter.
% is scaled to controls: 0 for no effect and ±100 for the full control effect.

The experiment in a line: qHTS assay to test for compound auto fluorescence at 535 nm (green) in HEK293 cells (AID 720680). As to conditions: green autofluorescence 485/535 nm; series mostly up to 91.3 µM. The source says:
U.S. Tox21 Program National Center for Advancing Translational Sciences [NCATS] NIH Chemical Genomics Center [NCGC] U.S. Environmental Protection Agency [EPA] National Institutes of Environmental Health Sciences [NIEHS] National Toxicology Program [NTP] U.S. Food and Drug Administration [FDA] Tox21 Assay Overview: Compound auto fluorescence often interferes with screening of the compound library against various biological targets and signaling pathways. Some of these compounds may have fluorophoric properties. Such properties may interfere with the assay outputs resulting in false positives and/or negatives. To decrease such complications and ensure the compound activities are relevant in terms of biological response, the Tox21 10K compound library was screened for auto fluorescence. From the fluorophores used as reporter signals in our screening assays, the auto fluorescence equivalencies of compounds against three fluorophores have been evaluated: Triamterene, Fluorescein and Rose Bengal sodium for blue, green and red fluorescence, respectively. The fluorescence intensities were measured using Excitation/Emission wavelengths at 405/460nm, 485/535nm and 540/590nm for blue, green and red labels, respectively. This assay includes the green fluorescence data.
Tox21 Assay Protocol Summary: 2,000 HEK293 cells in 5 uL of culture medium containing 10% dialyzed FBS per well were dispensed into black wall/clear bottom 1536-well plates using a Multidrop Combi Dispenser (Thermo Scientific). The assay plates were incubated for 4-5 hr at 37C to allow cell attachment to the well bottom, followed by the transfer of 23 nL compound or DMSO vehicle by a pintool work station (Kalypsys, San Diego, CA). After the assay plates were incubated overnight at 37C and 5% CO2, fluorescence intensities in the assay plates were measured by an Envision (PerkinElmer, Shelton, CT) plate reader using three labels for measuring blue, green and red fluorescence at […] 460, 535 and 590nm respectively.
For orientation: Quantitative high-throughput screening tests each substance at several concentrations.
Take `CC(C)COC(=O)c1ccccc1O`: the result was inactive.
Still for that read-out and setting: under `C=CCOc1nc(OCC=C)nc(OCC=C)n1` stands “inactive”; under `CCCCNc1ccccc1`, “inactive”; under `COc1ccc(COC=O)cc1`, “inactive”.
On the same count and under the same terms, under `O=S(=O)(O)c1ccccc1O` stands “inactive”; under `CO[Si](OC)(OC)OC`, “inactive”.
As for `CC(C)(O)C(=O)c1ccc(OCCO)cc1`, the call was inactive.
Turning to `COc1ccc(N=[N+]([O-])c2ccc(OC)cc2)cc1`, the call was inactive.
Still for that read-out and setting: under `CCCc1ccc(N)cc1` stands “inactive”; under `CCC(=O)Nc1cccc(N)c1`, “inactive”.
Same read-out and setting: under `CCC(C(=O)NC(N)=O)c1ccccc1` (stereo not given) stands “inactive”.
Same read-out and setting: under `Nc1cc(C(Cl)=C(Cl)Cl)c(S(N)(=O)=O)cc1S(N)(=O)=O` stands “inactive”.
With `NS(=O)(=O)c1cc2c(cc1C(F)(F)F)NC(Cc1ccccc1)NS2(=O)=O` (stereo not given), the fluorescence, % of fluorescein is 0.103% [at 18.6 µM].
Take `CCCC(C)CO` (stereo not given): the outcome was inactive.
Consider `COC(=O)CCCC(=O)O`, for which the outcome was inactive.
On the same count and under the same terms, in the case of `OCC(O)[C@@H](O)[C@H](O)[C@H](O)CO[C@H]1O[C@H](CO)[C@@H](O)[C@H](O)[C@H]1O` (stereo not given in full) it was “inactive”; in that of `CCN1CCN(c2cc3c(cc2F)c(=O)c(C(=O)O)cn3C2CC2)CC1`, “inactive”; in that of `COCc1ccc(COC)cc1`, “inactive”.
On the same count and under the same terms, in the case of `CCCC(C)C(=O)O` (stereo not given) it was “inactive”; in that of `CC(=O)c1ccc(C)cc1`, “inactive”; in that of `CCCOCC(C)OCC(C)O` (stereo not given), “inactive”.
On the same count and under the same terms, under `CCOC(=O)Cn1c(=O)sc2cccc(Cl)c21` stands “inactive”.
For `CNc1ncnc2nc[nH]c12`, the molecule was classed as inactive.
`NC(=S)Nc1cccc2ccccc12`: the fluorescence, % of fluorescein is 0.198% [at 3.72 µM].
As to `COc1ccc(NC(C)=O)cc1`, the result was inactive.
The same measure, in the same setting: under `OCCCCCCO` stands “inactive”.
On the same count and under the same terms, in the case of `O=C(O)Cc1cc(I)c(Oc2cc(I)c(O)c(I)c2)c(I)c1` it was “inactive”.
Same read-out and setting: under `CCCCOCC(C)OCC(C)O` (stereo not given) stands “inactive”.
Turning to `CC(C)(C)C(=O)/C=C/c1ccc(Cl)cc1`, the outcome was inactive.
On the same count and under the same terms, in the case of `CC(C)(C)N(CCO)CCO` it was “inactive”.
As for `CN(C)CCn1nnnc1SCC1=C(C(=O)O)N2C(=O)[C@@H](NC(=O)Cc3csc(N)n3)[C@H]2SC1`, the fluorescence, % of fluorescein is 0.129% [at 18.6 µM].
As to `COc1cc(O)cc(O)c1`, the molecule was classed as inactive.
Same read-out and setting: under `C=C[Si](OC)(OC)OC` stands “inactive”.
On to `CCN1CCCC(OC(=O)C(c2ccccc2)c2ccccc2)C1` (stereo not given), for which the fluorescence, % of fluorescein is -0.0754% [at 18.6 µM].
As for `Oc1cc(O)c2c(c1)O[C@H](c1ccc(O)c(O)c1)[C@H](O)C2`, the molecule was called inactive.
Consider `O=C(O)C(O)[C@H](O)[C@@H](O)[C@H](O)[C@H](O)CO` (stereo not given in full), for which the molecule was called inactive.
The same measure, in the same setting: under `CCC(=O)c1cccc(Cl)c1` stands “inactive”; under `OCC(CO)(CO)COCC(CO)(CO)CO`, “inactive”; under `NC(=O)CCCCC1CCSS1` (stereo not given), “inactive”.
Same read-out and setting: in the case of `CSc1ccc(C=O)cc1` it was “inactive”.
